# Test system: T1, VEGFR2
# T1 construct: gene KDR
# Conditions: concentration: 1 μM, replicates: in singlicate; n = 1
# 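Also: KINOMEscan kinase panel screen.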
row,SMILES,%Inh [%]
1,O=C(NOCC1CC1)c1ccc(F)c(F)c1Nc1ccc(I)cc1Cl,0
2,C[C@@H](Oc1cc(-n2cnc3ccc(NC(=O)NC(C)(C)C)cc32)sc1C(N)=O)c1ccccc1Cl [GSK346294],3
3,Cc1nnc(-c2ccc(C)c(-c3ccc(C(=O)Nc4ccc(NS(C)(=O)=O)cc4)cc3)c2)o1 [GW702865],9
4,N#Cc1ccc(-c2cc(-c3c[nH]nc3-c3ccccn3)ccn2)cc1 [GW693028],0
5,O=C(Nc1n[nH]c2cc(-c3cccc(F)c3)ccc12)C1CC1 [SB-735464],12
6,Cn1cc(-c2ccc3c(c2)CCN3C(=O)Cc2ccccc2Cl)c2c(N)ncnc21 [GSK2608885],82
7,CC(C)Oc1ccc2c(-c3ccnc(Nc4ccc(N5CCN(C)CC5)cc4)n3)cnn2n1 [GW696155],60
8,O=C(NCCCN1CCOCC1)c1cccc(Nc2nccc(Nc3ccc(Oc4ccccc4)cc3)n2)c1 [GW663929],13
9,COc1cc2c(cc1OC[C@@H](O)CO)ncc1c3ccc(C#N)cc3[nH]c21,19
10,CN(C1=C(c2ccccc2)C(=O)NC1=O)c1ccccc1 [SB-334860],12
11,Fc1ccc(-c2nn3c(OCC(F)(F)F)cccc3c2-c2ccncc2)cc1 [GW514784],0
12,O=C1NC(=O)C(N2CCc3ccccc32)=C1c1cccc(Cl)c1 [SB-408010],6
13,Cl.Nc1ncnc2occ(-c3ccc(NC(=O)Nc4cc(C(F)(F)F)ccc4F)cc3)c12 [SB-707548],99.8
14,NS(=O)(=O)CCc1cccc(Nc2nccc(-c3c(-c4cccc(NC(=O)c5c(F)cccc5F)c4)nn4ccccc34)n2)c1 [GSK336735],90
15,Cc1nnc(-c2ccc3ncc(-c4ccc(S(C)=O)cc4)n3c2)o1 (centres unmarked),0
16,COc1ccc(Nc2nccc(N3CCC(NC(=O)Nc4cccc(C(C)=O)c4)C3)n2)cc1 (centres unmarked) [GSK1379731],0
17,NCC(NC(=O)c1cc(-c2cn[nH]c2)c(-c2ccnc3[nH]ccc23)s1)c1ccccc1.O=C(O)C(F)(F)F.O=C(O)C(F)(F)F (centres unmarked) [GSK1325775],18
18,N#Cc1c(N2CCOCC2)sc(-c2ccn[nH]2)c1-c1ccc(Cl)cc1,11
19,c1ccc(-c2n[nH]cc2-c2ccnc3ccccc23)nc1 [GW271431],12
20,Nc1nc(-c2ccc3c(N)n[nH]c3c2)cc(N2CCCC2)n1 [GSK2227430],0
